Source: PubChem BioAssay (NCATS)
Records with an inconclusive call do not appear. Entries that show only a call come without a potency. Active and inactive are the calls of the source. The call rests on the fitted dose curve; in most records, active means well fitted cell-killing curve with a large enough effect; inconclusive means small, poorly fitted or top-dose-only effect; inactive means flat fitted curve, though single readings scatter.

assay: qHTS of pediatric cancer cell lines to identify multiple opportunities for drug repurposing: Primary screen for DAOY cells (AID 1347090); details: DAOY medulloblastoma viability, CellTiter-Glo luminescence, 48 h; series mostly up to 46 µM; further: nearly all actives have a fitted effect of over 55% in size
From the text: Drug repurposing or repositioning has been offered as a strategy for drug development in oncology programs. This approach has special potential for childhood cancers and other rare or orphan diseases, where the expected return on new drug development has been a disincentive to pharmaceuticals.
In this project we exploit the poly-pharmacology of drugs to discover new indications via phenotypic screening of a panel of 19 well-characterized cell lines derived from solid tumors seen in children and adolescents. The goal is to identify approved drugs with previously unrecognized anticancer properties that has the potential to reveal new mechanisms and biological processes involved in carcinogenesis or drug resistance. We employed a titration-based paradigm (quantitative high-throughput screening or qHTS), where all compounds were tested at multiple concentrations for their effect on cell viability. Concentration-response curves (CRCs) were derived directly from the primary screen, and both potency and efficacy values were used to identify compounds with robust bioactivity profiles. We screened the NIH Chemical Genomics Center (NCGC) Pharmaceutical Collection (NPC) and Mechanism Interrogation Plate (MIPE) small molecule collections of approved and investigational compounds against these cell lines; and measured metabolically active cells after 48 hours of compound treatment as a proxy for cell viability.
Assay Submitter: Nathalia J. Martinez, National Center for Advancing Translational Sciences, National Institutes of Health, Rockville, MD, USA; email: natalia.martinez@nih.gov
[1] Shen, M et al. Quantitative high-throughput phenotypic screening of pediatric cancer cell lines identifies multiple opportunities for drug repurposing. Oncotarget 2017 Dec 19;9(4):4758-4772. PMID 29435139.
The cells were obtained from University of North Carolina (UNC), Pediatric Preclinical Testing Program (PPT), and Coriell Institute (CI).
qHTS cell viability assay:
Cells were assayed in growth media at a density of 500-1,000 cells/well. Five microliters of cells were dispensed into 1,536-well, white, solid-bottom, TC-treated plates (Greiner Bio One) using a multidrop dispenser and incubated at 37 degrees C, 5% CO2, under a humidified atmosphere for 5 hours. Twenty-three nanoliters of compounds and controls (neutral control DMSO or positive control bortezomib at final concentration of 2.3 µM) were subsequently transferred by Kalypsys pintool. For primary screens, the MIPE collection was tested at 11-point dilutions (final concentrations range from 0.78 nM to 46 µM) and the NPC collection at 8-point dilutions (final concentrations range from 0.59 nM to 46 µM). Compounds tested in follow-up screens were assayed at 11-point dilutions. Cells were incubated for 48 hours, followed by addition of 3 uL of CellTiter-Glo (Promega). After a 15 min incubation at room temperature, samples were analyzed for luminescence intensity using a ViewLux High-throughput CCD imager equipped with clear filters.
Potency means the concentration at half of the fitted maximal effect.

| SMILES | Potency |
| --- | --- |
| C[C@@H]1CCC[C@H](C)N1CCCC(O)(c1ccccc1)c1ccccn1 (stereo not given in full) | inactive |
| CC(=O)[C@@]1(O)CC[C@H]2[C@@H]3C[C@H](C)C4=CC(=O)CC[C@]4(C)[C@H]3CC[C@@]21C | inactive |
| CC(C)(C)c1nnc(NS(=O)(=O)c2ccccc2)s1 | inactive |
| CCCCCN(CCCOC)C(=O)C(CCC(=O)O)NC(=O)c1ccc(Cl)c(Cl)c1 (stereo not given) | inactive |
| CC(=O)N1CCN(c2ccc(O)cc2)CC1 | inactive |
| OC[C@]1(O)OC[C@@H](O)[C@H](O)[C@@H]1O | inactive |
| COc1ccc(/C(C)=C/C(=O)O)c(OC)c1 | inactive |
| O=C1Nc2cc(Cl)ccc2Oc2ccccc21 | inactive |
| Cc1ncc([N+](=O)[O-])n1C | inactive |
| COC(=O)/C=C\C(=O)OC | inactive |
| CCCC(=O)OCOC(=O)C1=C(C)NC(C)=C(C(=O)OC)C1c1cccc(Cl)c1Cl (stereo not given) | inactive |
| Cn1cc(S(C)=O)c(=O)c2ccc(F)cc21 (stereo not given) | inactive |
| CCCCC(CC)CNC(=O)CC(C)OC(=O)CCC(=O)O (stereo not given) | inactive |
| Cc1cc(O)c(C)c(C)c1O | inactive |
| C[C@H]1C[C@H](O)c2ccsc2S1(=O)=O | inactive |
| CCOC(=O)O[C@]1(C(=O)OCCl)CC[C@H]2[C@@H]3CCC4=CC(=O)C=C[C@]4(C)[C@H]3[C@@H](O)C[C@@]21C | inactive |
| CCS(=O)(=O)c1ccc(OC)c(C(=O)OC)c1 | inactive |
| c1ccc(C(O[C@H]2CCCN(CCc3ccc4c(c3)OCO4)C2)c2ccccc2)cc1 | inactive |
| N#CSCC(=O)O | inactive |
| CC1CCCCN1CCCOC(=O)c1ccc(OC2CCCCC2)cc1 (stereo not given) | inactive |

| SMILES | Potency |
| --- | --- |
| CC(CC1c2ccccc2CCc2ccccc21)CN(C)C (stereo not given) | inactive |
| C[C@H]1C[C@H]2[C@@H]3CCC4=CC(=O)C=C[C@]4(C)[C@H]3C(=O)C[C@]2(C)[C@@]1(O)C(=O)CO | inactive |
| C1N2CN3CN1CN(C2)C3 | inactive |
| Nc1ccc(O)cc1 | inactive |
| O=C(c1ccco1)N1CCNCC1 | inactive |
| CC(=O)OC/C=C(C)/C=C/C=C(C)/C=C/C1=C(C)CCCC1(C)C | inactive |
| CCCN(CCC)C(=O)C(CCC(=O)OCCCN1CCN(CCOC(=O)Cc2c(C)n(C(=O)c3ccc(Cl)cc3)c3ccc(OC)cc23)CC1)NC(=O)c1ccccc1 (stereo not given) | inactive |
| O=C(O)Cn1cnnn1 | inactive |
| CC(CC(C#N)(c1ccccc1)C(C)C)N(C)C (stereo not given) | inactive |
| Oc1ccccc1-c1nnco1 | inactive |
| CCOC(=O)OCC/C(SC(=O)OCC)=C(\C)N(C=O)Cc1cnc(C)nc1N | inactive |
| O=C(NN1CCCC1)NS(=O)(=O)c1ccc(Cl)cc1 | inactive |
| CCC(=O)O[C@]1(C(=O)COC)[C@@H](C)C[C@H]2[C@@H]3CCC4=CC(=O)C=C[C@]4(C)C3(F)[C@@H](O)C[C@@]21C (stereo not given in full) | inactive |
| Cc1ccc(CCn2c3c(c4cc(Cl)ccc42)CN(C)CC3)cn1 | inactive |
| O=C1NC(c2ccccc2)(c2ccccc2)C(=O)N1COP(=O)(O)O | inactive |
| CCOC(=O)c1cc(=O)c2c(OCC(COc3cccc4oc(C(=O)OCC)cc(=O)c34)OC(=O)[C@@H](N)CCCCN)cccc2o1 | inactive |
| CO[C@@]1(NC(=O)CSC[C@@H](N)C(=O)O)C(=O)N2C(C(=O)O)=C(CSc3nnnn3C)CS[C@@H]21 | inactive |
| CCCCCCCCCCCCCCCC[n+]1ccccc1 | 16.8 µM (active) |
| COC(=O)c1cc(S(N)(=O)=O)ccc1OC | inactive |
| Cc1ccc(C(C)OC(=O)C2(C)CCC(C(=O)O)C2(C)C)cc1 (stereo not given) | inactive |
